# Source: PubChem BioAssay (EPA / NIEHS)
# Where “and” joins values, the source holds several entries; their conditions need not be identical. Equal values may be shown once. Results filed as inconclusive are left out. Where a structure was tested more than once in an assay, its records may differ in their call. Calls of active or inactive are those of the source. The calls were made as follows, unless noted: active = hit-call score of the fitted dose curve at least 0.9, where 1 is the maximum; inconclusive = response in the unintended direction; inactive = score below 0.9.
# Key:
# [1] = TOX21_p53_BLA_p2_viability: Viability Assessment in the Tox21 HCT-116 p53 Agonism Beta-lactamase Assay, Phase 2 (AID 2283591);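 also: compound exposure lasted 16 h at 37 °C; actives lower the ATP signal meaning cytotoxicity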
# How it was run: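 HCT-116 p53-bla cells (4000/well) rested 5 h at 37C, then received compounds in DMSO (217-fold dilution) for 16 h at 37C, 5% CO2. After the CCF4 read, CellTiter-Glo was added; ATP luminescence was read after 30 min at room temperature.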
# [2] = TOX21_p53_BLA_p4_viability: Viability Assessment in the Tox21 HCT-116 p53 Agonism Beta-lactamase Assay, Phase 4 (AID 2283597);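 also: hits lower the luminescence signal meaning cytotoxicity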
# How it was run: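 We seeded HCT116 p53 reporter cells at 4000/well and waited 5 h. We then added compounds in DMSO at a 217-fold dilution and incubated for 16 h. Viability was read as CellTiter-Glo luminescence after 30 min at RT.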
# [3] = molecular target: Cellular tumor antigen p53 (Homo sapiens) (UniProt P04637); experiment: TOX21_p53_BLA_p5_ratio: Tox21 HCT-116 p53 Agonism Beta-lactamase Assay, Ratio, Phase 5 (AID 2283599)
# Chain of Cellular tumor antigen p53 (Homo sapiens) (P04637 whole entry, looked up): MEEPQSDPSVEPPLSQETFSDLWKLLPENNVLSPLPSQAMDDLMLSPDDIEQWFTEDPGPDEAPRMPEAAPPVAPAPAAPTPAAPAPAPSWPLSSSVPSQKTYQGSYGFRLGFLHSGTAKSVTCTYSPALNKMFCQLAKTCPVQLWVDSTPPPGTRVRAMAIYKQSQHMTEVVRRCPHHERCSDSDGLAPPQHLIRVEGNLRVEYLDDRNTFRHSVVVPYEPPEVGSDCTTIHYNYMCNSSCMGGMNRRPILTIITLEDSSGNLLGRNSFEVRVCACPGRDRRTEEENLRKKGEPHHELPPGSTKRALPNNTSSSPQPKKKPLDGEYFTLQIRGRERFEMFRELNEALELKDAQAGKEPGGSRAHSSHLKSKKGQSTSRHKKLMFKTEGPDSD
# How it was run: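 HCT-116 cells carrying a p53-inducible beta-lactamase reporter were seeded at 4000 cells/well and dosed after 5 h with compound in DMSO (217-fold dilution). After 16 h at 37C, CCF4-AM substrate was added for 2 h, and the 460/530 nm emission ratio was scored as gain-of-signal versus DMSO.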
# [4] = molecular target: Cellular tumor antigen p53 (Homo sapiens) (UniProt P04637); experiment: TOX21_p53_BLA_p4_ratio: Tox21 HCT-116 p53 Agonism Beta-lactamase Assay, Ratio, Phase 4 (AID 2283601)
# How it was run: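 HCT116 cells carrying an inducible beta-lactamase reporter were plated at 4000 cells/well, rested 5 h, then exposed to compounds in DMSO (217-fold dilution) for 16 h at 37C. CCF4-AM substrate was loaded 2 h at room temperature; 460/530 nm emission ratio scored gain-of-signal versus DMSO.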
# [5] = CCTE_Harrill_HTTr_Viability_MCF7: CCTE's 6-hour Cell Viability Assessment for the High-Throughput Transcriptomics (HTTr) Platform, in MCF-7 cells cultured in DMEM + 10% fetal bovine serum, Harrill Lab (AID 2284010; active = hit-call score of the fitted dose curve at least 0.9, where 1 is the maximum; inactive = score below 0.9)
# How it was run: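 Membrane integrity was scored by high-content imaging of propidium iodide dye exclusion after a 6 h exposure across an eight-point dilution series. Data were fitted bidirectionally relative to DMSO as negative control and baseline.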
# [6] = CCTE_Harrill_HTTr_Apoptosis_MCF7: CCTE's 6-hour Apoptosis Assessment for the High-Throughput Transcriptomics (HTTr) Platform, in MCF-7 cells cultured in DMEM + 10% fetal bovine serum, Harrill Lab (AID 2284011; active = hit-call score of the fitted dose curve at least 0.9, where 1 is the maximum; inactive = score below 0.9)
# How it was run: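 Read-out: CellEvent Caspase 3/7 Green signal by high content imaging, gain-of-signal indicating apoptosis. MCF-7 cells, DMEM + 10% FBS, eight-point dilution series, 6 h exposure. Curves fitted bidirectionally relative to DMSO negative control.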
# [7] = CCTE_Harrill_HTTr_CellCount_MCF7: CCTE's Cell Proliferation Assessment for the High-Throughput Transcriptomics (HTTr) Platform, Harrill Lab (AID 2284012);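 also: cells exposed to compound for six hours; intended direction is loss of nuclei count meaning fewer cells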
# How it was run: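 MCF-7 cells were exposed for 6 h to an eight-point dilution series; Hoechst-labeled nuclei were counted by high content imaging. Curves were fitted bidirectionally against DMSO as negative control and baseline, with signal loss indicating reduced cell count.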
# [8] = molecular target: Cellular tumor antigen p53 (Homo sapiens) (UniProt P04637); experiment: TOX21_p53_BLA_p2_ratio: Tox21 HCT-116 p53 Agonism Beta-lactamase Assay, Ratio, Phase 2 (AID 2283592)
# How it was run: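 In this cell-based reporter format, HCT116 cells were dosed with chemicals delivered from DMSO by 217-fold dilution and incubated 16 h at 37C. Emission at 460 and 530 nm after 2 h CCF4-AM loading provided the ratio, fitted upward versus DMSO.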
# [9] = TOX21_p53_BLA_p3_viability: Viability Assessment in the Tox21 HCT-116 p53 Agonism Beta-lactamase Assay, Phase 3 (AID 2283593);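 also: cells exposed to compound for 16 h before reading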
# How it was run: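 HCT-116 cells (4000/well) rested 5 h at 37C, then got DMSO compounds by pin tool (217-fold dilution) for 16 h at 37C, 5% CO2. After the bla read, CellTiter-Glo was added and luminescence read at 30 min, room temperature.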
# [10] = TOX21_p53_BLA_p5_viability: Viability Assessment in the Tox21 HCT-116 p53 Agonism Beta-lactamase Assay, Phase 5 (AID 2283600)
# How it was run: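 Compounds, pinned from DMSO at 217-fold dilution, were left on the cells for 16 h. The viability endpoint was ATP content measured by CellTiter-Glo luminescence, where falling signal reflects cytotoxicity.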
# [11] = molecular target: Cellular tumor antigen p53 (Homo sapiens) (UniProt P04637); experiment: TOX21_p53_BLA_p3_ratio: Tox21 HCT-116 p53 Agonism Beta-lactamase Assay, Ratio, Phase 3 (AID 2283596)
# How it was run: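 HCT116 p53-bla cells (4000/well) given compound in DMSO (217-fold dilution) after 5 h, incubated 16 h at 37C. CCF4-AM substrate 2 h at room temperature; 460/530 nm emission ratio, gain fitted against DMSO.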
smiles,measurement,setting,value
NC(=S)Nc1cccc2ccccc12,outcome,[1],inactive
same,outcome,[2],inactive
same,outcome,[3],inactive
same,outcome,[4],inactive
Cc1onc(-c2ccccc2)c1C(=O)N[C@@H]1C(=O)N2[C@@H]1SC(C)(C)[C@@H]2C(=O)O,outcome,[1],inactive
same,outcome,[2],inactive
same,outcome,[4],inactive
NC(=O)c1ccncc1,outcome,[1],inactive
same,outcome,[2],inactive
same,outcome,[3],inactive
same,outcome,[4],inactive
Cc1ccc(C(C)NC(=O)[C@@H](NC(=O)OC(C)C)C(C)C)cc1 (stereo not given in full),outcome,[1],inactive
same,outcome,[2],inactive
same,outcome,[3],inactive
same,outcome,[4],inactive
same,outcome,[5],inactive
same,outcome,[6],inactive
same,outcome,[7],inactive
O=C(O)c1ccc(Cl)cc1Cl,outcome,[1],inactive
same,outcome,[3],inactive
same,outcome,[4],inactive
CC1=C(C/C=C(\C)CCC[C@H](C)CCC[C@H](C)CCCC(C)C)C(=O)c2ccccc2C1=O,outcome,[1],inactive
same,outcome,[4],inactive
Clc1ccnc(Cl)n1,outcome,[8],inactive
same,outcome,[9],inactive
CCCCC(=O)N(C)C,outcome,[1],inactive
same,outcome,[3],inactive
same,outcome,[4],inactive
NS(=O)(=O)c1cc(C(=O)O)cc(N2CCCC2)c1Oc1ccccc1,outcome,[1],inactive
same,outcome,[10],inactive
same,outcome,[4],inactive
CCCCCCCCCC#N,outcome,[1],inactive
same,outcome,[3],inactive
same,outcome,[4],inactive
CCC(O)C(C)(C)C (stereo not given),outcome,[1],inactive
same,outcome,[3],inactive
same,outcome,[10],inactive
same,outcome,[4],inactive
COC(=O)CCCCC(=O)O,outcome,[8],inactive
same,outcome,[9],inactive
same,outcome,[11],inactive
CC[N+](C)(CC)CCOC(=O)C(O)(c1ccccc1)C1CCCCC1 (stereo not given),outcome,[1],inactive
same,outcome,[10],inactive
CCOC(=O)O[C@]1(C(=O)COC(=O)CC)CC[C@H]2[C@@H]3CCC4=CC(=O)C=C[C@]4(C)[C@H]3[C@@H](O)C[C@@]21C,outcome,[1],inactive
same,outcome,[3],inactive
same,outcome,[10],inactive
same,outcome,[4],inactive
COC(=O)C[C@](O)(CCCC(C)(C)O)C(=O)O[C@@H]1C(OC)=CC23CCCN2CCc2cc4c(cc2[C@H]13)OCO4 (stereo not given in full),AC50,[8],20.2 nM (active)
same,outcome,[8],inactive
same,outcome,[9],inactive
same,AC50,[11],45.4 nM (active) and 43.1 nM (active)
same,AC50,[2],14 nM (active)
same,outcome,[10],inactive
CC(=O)O[C@H]1C[C@@H]2CC[C@@H]3[C@H](CC[C@@]4(C)[C@H]3C[C@H](N3CC[N+](C)(C)CC3)[C@@H]4OC(C)=O)[C@@]2(C)C[C@@H]1N1CC[N+](C)(C)CC1,outcome,[1],inactive
same,outcome,[3],inactive
same,outcome,[10],inactive
same,outcome,[4],inactive
CC(O)Cn1cnc2c1c(=O)n(C)c(=O)n2C (stereo not given),outcome,[1],inactive
same,outcome,[4],inactive
COC1[C@@H](O[C@@H]2O[C@H](C)[C@@H](O[C@H]3C[C@@](C)(O)[C@H](OC(=O)CC(C)C)[C@H](C)O3)[C@H](N(C)C)[C@H]2O)[C@@H](CC=O)C[C@@H](C)[C@@H](O)/C=C/C=C/C[C@@H](C)OC(=O)C[C@H]1OC(C)=O (stereo not given in full),outcome,[8],inactive
same,outcome,[9],inactive
same,outcome,[11],inactive
same,outcome,[2],inactive
CCOC(=O)CC(C)=O,outcome,[1],inactive
same,outcome,[10],inactive
